Measured values as given in PubChem BioAssay AID2685 (National Center for Advancing Translational Sciences (NCATS), 2010).
Hit rate of the full screen: of about 320,000 compounds, about 2,100 (0.66%) were called active. Inconclusive results (about 53%) are left out. Calls come from the whole dose curve; as a rule, active = well fitted inhibition curve with a large enough effect in the signal ratio, with a control signal flat (not every such curve was filed as active); inconclusive = small, poorly fitted or top-dose-only effect, or effect the other way, or a change in a side signal; inactive = flat fitted curve, though single readings scatter; the % refers to the signal ratio. The sample as a whole holds a higher share of actives than the screen did.

Experiment: qHTS Assay for Lipid Storage Modulators in Drosophila S3 Cells;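 for cell number change: cells counted by Cell Tracker Red CMTPX staining in the red channel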; for lipid storage change, negative = inhibition: % is set by controls: 0 for no effect and ±100 for the full control effect
Conditions: BODIPY lipid droplet fluorescence, 18-24 h, cells fed with added oleic acid; cell number change: measured here: cell count max response; series mostly up to 46.1 µM; lipid storage change, negative = inhibition: at the top concentration
Procedure, shortened: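 Laser-scanning cytometry quantifies lipid droplet accumulation (500–530 nm total intensity; droplet/cell object ratio) in oleic acid-fed (400 uM added) Drosophila S3 cells treated with a concentration series. 20 uM Triacsin C defined 100% inhibition.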
Potency is the fitted concentration of half-maximal effect.

Compound | lipid storage change, negative = inhibition | cell number change [%] | Potency | outcome
COc1ccc(-c2cn[nH]c2-c2ccc(OCC(=O)NN)cc2O)cc1OC | 4.99% (inactive) | 12.9 | – | –
Cc1sc2ncnc(NCc3ccccc3)c2c1C | -23.9% (inactive) | – | – | –
O=C(Cn1cccc1C(=O)c1ccccc1)NCCCN1CCOCC1 | – | -0.598 | – | inactive
Cc1ccc(S(=O)(=O)N2CCc3c2cc([N+](=O)[O-])cc3[N+](=O)[O-])cc1 | 9.86% (inactive) | 25.6 | – | –
CC(=O)c1c(C)[nH]c(C(=O)NCc2cccs2)c1C | – | – | – | inactive
CCCCCCSc1ccc(-c2nc3ccc(C)cn3c2NC2CCCCC2)cc1 | – | – | 11.6 µM (active) | –
O=S1(=O)N=C(Oc2cccc3ccccc23)c2ccccc21 | -0.954% (inactive) | 3.24 | – | –
O=C(CN1CCN(Cc2ccccc2)CC1)N1CCN(c2ccccc2)CC1 | 9.16% (inactive) | 9.09 | – | –
Cc1cc2[nH]c(=O)c(=O)[nH]c2cc1S(=O)(=O)Nc1cccc(C)c1C | 14.4% (inactive) | -1.15 | – | –
COc1ccc(CNc2nc(-c3ccccc3)nc3ccccc23)cc1OC | 4% (inactive) | -4.67 | – | –
Cc1cc(NC(=O)CN2C(=O)NC3(CCC(C)CC3)C2=O)no1 (centres undefined) | 2.19% (inactive) | 5.62 | – | –
O=C(CCN1C(=O)/C(=C\c2ccccc2)SC1=S)N1CCCCC1 | -17.1% (inactive) | 9.57 | – | –
Cc1cc(=O)n2nc(N3CCCC(C(=O)N4CCN(C)CC4)C3)sc2n1 (centres undefined) | 2.59% (inactive) | -3.39 | – | –
CCCCc1nnc(NC(=O)CSc2nc(O)c(-c3ccccc3)c(=O)[nH]2)s1 | -3.64% (inactive) | -17.7 | – | –
CCOC(=O)C1(Cc2cccc(Cl)c2)CCCN(C(=O)c2cn[nH]c2)C1 (centres undefined) | -0.385% (inactive) | -11.4 | – | –
Cc1cc(Br)ccc1NC(=O)CNC(=O)CSc1ncccn1 | – | -9.9 | – | inactive
CC(=O)Nc1ccc(S(=O)(=O)N(C#N)c2nc(N(C)C)nc(N(C)C)n2)cc1 | 0.237% (inactive) | -23 | – | –

Compound | lipid storage change, negative = inhibition | cell number change [%] | Potency | outcome
O=C(NNC(=O)c1cnccc1C(F)(F)F)c1ccccc1 | 12.6% (inactive) | 8.28 | – | –
Cn1c(OCc2ccc3c(c2)OCO3)nc2c1c(=O)n(Cc1ccc(Cl)c(Cl)c1)c(=O)n2C | -1.56% (inactive) | 10.2 | – | –
COC(=O)c1ccncc1C(=O)Nc1ccc(Oc2ncc(C(F)(F)F)cc2Cl)cc1 | -11.6% (inactive) | -10.1 | – | –
Cc1c(N=Cc2ccccn2)c(=O)n(-c2ccccc2)n1C | – | -11.2 | 16.4 µM (active) | –
COc1ccc(C(=O)/C=C/Nc2ccc(S(=O)(=O)Nc3nc(C)cc(C)n3)cc2)c(OC)c1 | 0.417% (inactive) | 26.5 | – | –
COc1ccccc1/C=C/C(=O)OCC(=O)c1cc(C)n(C)c1C | – | -22.1 | 1.3 µM (active) | –
CN(C)C(=O)N1CCCC(C(=O)NCc2ccccc2)C1 (centres undefined) | -5.36% (inactive) | -23.4 | – | –
Nc1c(C(=O)c2cccs2)sc2nsc(SCCN3CCCCC3)c12 | – | 11.5 | 13 µM (active) | –
CCCCCOc1ccc(/C=C/C(=O)NCCc2nc3ccccc3[nH]2)cc1OC | – | -28.6 | 13 µM (active) | –
O=c1c(Cc2c(F)cccc2Cl)c(O)ccn1Cc1ccc(F)cc1 | -10.9% (inactive) | – | – | –
CCCCC(=O)NC(c1ccc(C(C)C)cc1)c1ccc2cccnc2c1O (centres undefined) | – | -28.4 | 18.4 µM (active) | –
COc1cc(CN2CCN(C(c3ccccc3)c3ccccc3)CC2)cc(OC)c1OC | 21.4% (inactive) | 6.8 | – | –
Cc1ccc[n+](/C(=C\C(=C=[N-])C#N)C(=O)c2ccc(Cl)cc2)c1 | 6.04% (inactive) | 18.6 | – | –
Cc1cccc(C(=O)NCCC(=O)NCc2ccccc2F)c1 | -21.2% (inactive) | 10.5 | – | –
COc1ccc(NC(=O)c2ccc(C)cc2)c[n+]1[O-] | 1.42% (inactive) | 9.2 | – | –
CCC(Sc1nc(C)cc(C)n1)C(=O)Nc1nccs1 (centres undefined) | – | -0.54 | 2.06 µM (active) | –
COc1cc(C(=O)N2CCN(C(=O)C3CC3)CC2)cc(OC)c1OC | – | 0.295 | 14.6 µM (active) | –
